Bioassay records deposited in PubChem by The Scripps Research Institute Molecular Screening Center.
ssDAF-12 act: S. stercoralis DAF-12 nuclear receptor activators, primary screen, cell-based, luminescence, HEK293, GRIP1 co-expression, lit1-tk-luc; HEK293 ssDAF-12/GRIP1 lit1-tk-luc reporter; % of 3 µM dafachronic acid response; activation, % at 6.8 µM; 370,000 compounds, 1% hits; AID 652126, 2013;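 active = activation above the mean over all tested compounds plus 3 SD, cut at about 0.9% in these data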;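 note: 0% = DMSO-only wells and 100% = 3 µM delta7-dafachronic acid wells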
hcDAF12 agonist: H. contortus DAF-12 nuclear receptor activators, primary screen, cell-based, luminescence, HEK293, lit1-tk-luc reporter | HEK293 hcDAF-12 lit1-tk-luc reporter; 0% DMSO, 100% Δ7-dafachronic acid | activation, % at 6.8 µM | 370,000 compounds, 1.4% hits | AID 652067, 2013;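 active = activation above the mean of all tested compounds plus 3 SD, cut at about 5.5% in these data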;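 note: 100% = response to 3 µM Δ7-dafachronic acid high control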
hgDAF12 agonist: H. glycines DAF-12 receptor agonists, primary screen, cell-based, luminescence, HEK293, GAL4 fusion, UAS-luciferase | HEK293 GAL4-hgDAF12 UAS-luciferase reporter, agonist luminescence; normalized to butyrate control | activation, % at 6.8 µM | 370,000 compounds, 1.8% hits | AID 687014, 2013;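 active = activation above a cutoff set at the mean of all screened compounds plus 3 SD, cut at about 10% in these data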;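 note: 0% = DMSO wells and 100% = sodium butyrate wells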
DAX1 inh-1: DAX1 (NR0B1) inhibitors on StAR promoter, primary screen, cell-based, luminescence, SF-1 (NR5A1), full-length DAX-1; inhibition, % at 6.8 µM; HEK293T StAR-luciferase reporter, SF-1/DAX-1 repression relief; 370,000 compounds, 1.1% hits; AID 652010, 2013;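 active = inhibition above the mean over all tested compounds plus 3 SD, cut at about 3.6% in these data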;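 note: 0% = DAX-1 cells with DMSO and 100% = cells lacking DAX-1 with DMSO; higher inhibition means more luminescence from relief of DAX-1 repression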
DAX1 inh-2: DAX1 (NR0B1) inhibitors, primary screen, cell-based, HEK293, Gal4-DAX1, luciferase luminescence. 340,000 compounds, 0.99% hits. inhibition, % at 6.75 µM. HEK293 Gal4-DAX1 luciferase reporter. Nuclear receptor subfamily 0 group B member 1 (Homo sapiens), P51843;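 active = inhibition above the mean over all tested compounds plus 3 SD, cut at about 4.2% in these data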;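 note: 0% = DAX1-transfected cells with DMSO and 100% = empty-vector control cells with DMSO; inhibition shows as a rise in luminescence from relieved DAX1 repression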
Target sequence (P51843 207-470 limits assumed): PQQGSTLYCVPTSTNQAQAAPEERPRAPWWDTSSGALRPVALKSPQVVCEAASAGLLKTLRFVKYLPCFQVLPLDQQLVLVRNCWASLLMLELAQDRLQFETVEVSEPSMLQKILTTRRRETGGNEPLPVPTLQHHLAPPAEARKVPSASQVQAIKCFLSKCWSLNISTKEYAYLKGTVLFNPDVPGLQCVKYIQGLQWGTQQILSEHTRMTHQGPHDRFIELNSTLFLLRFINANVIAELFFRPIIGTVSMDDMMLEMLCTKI
An asterisk follows results filed as active. This is a sample that favours compounds with a hit; in the whole collection about 4.1% have one here.

`c1ccc(CN2CCN(c3ncnc4sccc34)CC2)cc1` gave ssDAF-12 act -2, hcDAF12 agonist -5 and hgDAF12 agonist -4.
For COC(=O)[C@@]12CCCCC3=C1N(CCC3)C(=O)[C@H]2CC(=O)NCCCCc1ccccc1 the results were ssDAF-12 act -1, hcDAF12 agonist 0, hgDAF12 agonist 2 and DAX1 inh-1 2.
For CN(C)c1ccc(C(=O)c2ccccc2)cc1 the results were ssDAF-12 act 2.0*, hcDAF12 agonist 2, hgDAF12 agonist 9, DAX1 inh-1 0 and DAX1 inh-2 1.
Screening Cc1cc(NC(=O)CSc2nc3cc(Cl)ccc3s2)no1 returned ssDAF-12 act -1, hcDAF12 agonist 2, hgDAF12 agonist 3, DAX1 inh-1 1 and DAX1 inh-2 1.
For CC(=O)N1CCc2c(sc(NC(=O)c3ccc([N+](=O)[O-])o3)c2C#N)C1 the results were ssDAF-12 act 0, hcDAF12 agonist 2, hgDAF12 agonist 2, DAX1 inh-1 -1 and DAX1 inh-2 0.
O=C(COc1cccc(Cl)c1Cl)Nc1ccc2c(c1)CCC2 was read as ssDAF-12 act -1, hcDAF12 agonist 0, hgDAF12 agonist -1, DAX1 inh-1 -1 and DAX1 inh-2 -1.
For Cc1c(Br)cccc1NC(=O)C1(C)CCN1C(C)C (stereo unspecified) the results were ssDAF-12 act -1, hcDAF12 agonist -1, hgDAF12 agonist -2 and DAX1 inh-1 0.
COc1ccc(Cn2nnc(C(=O)Nc3ccc4c(c3)OCCO4)c2N)cc1Br was read as ssDAF-12 act -1, hcDAF12 agonist -1, hgDAF12 agonist 3, DAX1 inh-1 -4 and DAX1 inh-2 -1.
S=C(Nc1ccc2[nH]ccc2c1)NC1CCCCC1 was read as ssDAF-12 act 0, hcDAF12 agonist 2, hgDAF12 agonist 9, DAX1 inh-1 1 and DAX1 inh-2 4.7*.
Screening O=C(Cn1ccc([N+](=O)[O-])n1)N1CCCCCC1 returned ssDAF-12 act -1, hcDAF12 agonist -1, hgDAF12 agonist 4, DAX1 inh-1 -1 and DAX1 inh-2 0.
`NC(N)=N/N=C/c1ccccc1OC(F)F` gave ssDAF-12 act -2, hcDAF12 agonist 0, hgDAF12 agonist -1, DAX1 inh-1 0 and DAX1 inh-2 -1.
Screening CSCCC(NC(N)=O)C(=O)Nc1cccc(C#N)c1 (stereo unspecified) returned ssDAF-12 act -2, hcDAF12 agonist -1, hgDAF12 agonist 4, DAX1 inh-1 0 and DAX1 inh-2 5.1*.
`Cc1cc(OCC(=O)OCC(=O)NC2CCS(=O)(=O)C2)ccc1Cl` (stereo unspecified) gave ssDAF-12 act -1, hcDAF12 agonist 5.9*, hgDAF12 agonist 2, DAX1 inh-1 1 and DAX1 inh-2 3.
Cc1ccc(-c2cc(-c3nnc(SCC(=O)Nc4cccc5ccccc45)n3N)[nH]n2)cc1 was read as ssDAF-12 act -1, hcDAF12 agonist 0, hgDAF12 agonist -1 and DAX1 inh-1 0.
Screening CCCCCN1CCCCC(NC(=O)C(C)(C)C)C1=O (stereo unspecified) returned ssDAF-12 act -2, hcDAF12 agonist -2, hgDAF12 agonist -2 and DAX1 inh-1 -1.
`O=C(NC(c1ccc(F)cc1)c1ccc2ccccc2n1)C1CCN(Cc2cccc(C(F)(F)F)c2)CC1` (stereo unspecified) gave ssDAF-12 act -1, hcDAF12 agonist -1, hgDAF12 agonist -5 and DAX1 inh-1 3.7*.
COc1ccc(C(CNC(=O)c2ccc(NS(=O)(=O)c3ccc(F)c(C)c3)cc2)N2CCCC2)cc1 (stereo unspecified) was read as ssDAF-12 act 0, hcDAF12 agonist 0, hgDAF12 agonist -1, DAX1 inh-1 3 and DAX1 inh-2 1.
Screening Cc1nnc2n(c1=O)N=C(c1ccc(Cl)cc1)CS2 returned ssDAF-12 act 0, hcDAF12 agonist 6.0*, hgDAF12 agonist 8, DAX1 inh-1 2 and DAX1 inh-2 -1.
For COc1ccccc1C(=O)NCc1nnc(SCC(=O)Nc2nccs2)n1C the results were ssDAF-12 act -1, hcDAF12 agonist 3, hgDAF12 agonist -1, DAX1 inh-1 0 and DAX1 inh-2 8.3*.
`Cc1nc2ccc(NC(=S)NC3CCCCC3)cc2nc1C` gave ssDAF-12 act -1, hcDAF12 agonist 1, hgDAF12 agonist 3, DAX1 inh-1 1 and DAX1 inh-2 6.6*.
Screening CCc1nc2ccc(C(=O)NCc3ccc(OC)cc3)cn2c1N(CCC(C)C)CCN(C)C returned ssDAF-12 act 1.2*, hcDAF12 agonist 2, hgDAF12 agonist 1 and DAX1 inh-1 1.
Screening COc1cccc(NC(=S)Nc2cc(C)cc(C)n2)c1 returned ssDAF-12 act 1.7*, hcDAF12 agonist 5, hgDAF12 agonist 6, DAX1 inh-1 1 and DAX1 inh-2 5.3*.
`Cc1cc(NC(=O)C(C)SCC(=O)OCC(=O)N(C)c2ccccc2)no1` (stereo unspecified) gave ssDAF-12 act -1, hcDAF12 agonist -1, hgDAF12 agonist 2, DAX1 inh-1 1 and DAX1 inh-2 4.6*.
`COc1ccc(C2c3[nH]c4ccccc4c3CCN2C(=O)Cc2nonc2C)c(F)c1` (stereo unspecified) gave ssDAF-12 act 0, hcDAF12 agonist 5.7*, hgDAF12 agonist 9, DAX1 inh-1 1 and DAX1 inh-2 0.
`CCOC(=O)c1sc(NC(=O)c2ccccc2OCC)nc1C` gave ssDAF-12 act -1, hcDAF12 agonist -2, hgDAF12 agonist -1, DAX1 inh-1 0 and DAX1 inh-2 0.
Screening Cc1ccc(C(=O)c2cncc(Br)c2)cc1 returned ssDAF-12 act -1, hcDAF12 agonist -1, hgDAF12 agonist 2, DAX1 inh-1 1 and DAX1 inh-2 2.
COC(=O)[C@]12C[C@H](CC(=O)N3CCOCC3)C(=O)N(CCc3ccc(OC)c(OC)c3)C1=C[C@H](C(C)C)O[C@@H]2C1CC1 was read as ssDAF-12 act -2, hcDAF12 agonist -2, hgDAF12 agonist 0 and DAX1 inh-1 0.
Screening N#C/C(=C/c1ccc(N2CCCCC2)o1)c1cccc(F)c1 returned ssDAF-12 act 0, hcDAF12 agonist -1, hgDAF12 agonist -4, DAX1 inh-1 4.4* and DAX1 inh-2 1.
COc1ccc(C2NN=C(c3ccc(C)cc3)S2)cc1 (stereo unspecified) was read as ssDAF-12 act 0, hcDAF12 agonist 4, hgDAF12 agonist 10, DAX1 inh-1 2 and DAX1 inh-2 4.
COc1cccc(C(=O)C[n+]2ccccc2/C=N/O)c1 was read as ssDAF-12 act 1.2*, hcDAF12 agonist 1, hgDAF12 agonist 3, DAX1 inh-1 0 and DAX1 inh-2 0.
